PubChem BioAssay AID504773 (Broad Institute, 2011)
Entries with a potency or affinity are not part of this list. Active and inactive are the calls of the source.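 The calls were made as follows: active = polarization signal falls with dose and the fitted half-maximal concentration is at or below ten times the sample's top valid dose; inconclusive = flat curve at 30 to 70% inhibition, or poor fit; inactive = signal rises, flat within 30%, or potency beyond limit.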

Biological target: Golgi-associated PDZ and coiled-coil motif-containing protein (Homo sapiens) (UniProt Q9HD26)
Assay: CAL PDZ peptide-binding inhibitors, dose response, biochemical, fluorescence polarization, Cerulean-tagged CAL PDZ, cherry-picks (AID 504773)
Conditions: 1 h; series mostly up to 50 µM

outcome, inactive:
Cc1ccnc(SCC(=O)N2CCC(C(N)=O)CC2)n1, Cc1cc(C)nc(/N=C(\N)N2CCc3ccccc32)n1, CC1=C(C#N)C(Nc2ccc(Cl)cn2)(C(F)(F)F)C(=O)N1 (configuration not stated), CSc1cccc(NC(=O)N2CCCC(CNS(=O)(=O)Cc3ccccc3)C2)c1 (configuration not stated), Oc1ccccc1N=Cc1c(O)ccc2oc3c(c12)CCCC3, CCOc1ccc(C2=Nn3c(nnc3-c3ccco3)SC2)cc1, CCOc1ccccc1N(CC(=O)Nc1cccc2ccccc12)S(C)(=O)=O, Brc1cccc(CNCC2CCCO2)c1 (configuration not stated), Cc1cc(C(=O)Nc2ccccc2Cl)c2ccccc2n1, O=C(CSc1nc2c(sc3ccccc32)c(=O)n1Cc1ccccc1)NCC1CCCO1 (configuration not stated), O=C(NC(Cc1c[nH]c2ccccc12)C(=O)O)/C(=C/c1ccc(F)cc1)NC(=O)c1ccccc1 (configuration not stated), Oc1ccc(/C=N\Nc2nncc(-c3ccccc3)n2)cc1, NC(=O)c1cc2ccccc2o/c1=N\NC(=O)c1ccncc1, CCOC(=O)c1c(CN2CCOCC2)oc2ccc(OC(C)=O)cc12, CC1CCC(NS(=O)(=O)c2ccc3c(c2)n(C)c(=O)c(=O)n3C)CC1 (configuration not stated), CO[C@H]1O[C@H](C)[C@@H](O)C[C@H]1NC(=O)OCc1ccccc1, Cc1cccc(CN2CCc3c([nH]c4ccccc34)C2CC(C)C)n1 (configuration not stated), Cc1ccc(CN(C(=O)c2ccco2)C(C(=O)NC2CCCC2)c2cccnc2)cc1 (configuration not stated), O=C(c1cc2cc([N+](=O)[O-])ccc2oc1=O)N1CCN(C2CCCCC2)CC1, Cc1ccccc1-n1c(C)c(C#N)c(=O)c(-[n+]2ccccc2)c1[S-], O=C(O)c1ccc(Oc2cc(Oc3ccc(C(=O)O)cc3)cc([N+](=O)[O-])c2)cc1, Cc1nn2c3ccccc3nc2c2ccccc12, COc1ccc(CC(=O)NCC2CCCN(Cc3cccc(SC)c3)C2)cc1 (configuration not stated), O=C(O)c1[nH]c2ccccc2c1C(c1ccccc1)c1c(C(=O)O)[nH]c2ccccc12, O=C(COC(=O)c1cccc(O)c1)NC(=O)Cc1ccccc1, COC(=O)c1cccc([N+](=O)[O-])c1CS(=O)(=O)c1ccc(C)cc1, O=C(COC(=O)c1cccnc1Cl)Nc1ccc2c(c1)OCO2, Cc1ccc(S(=O)(=O)N2CCN(CCC#N)CC2)cc1, CCC1C(=O)NCCN1C(=O)CCc1nnc(CCc2ccc(OC)cc2)o1 (configuration not stated), O=C(NCCCn1ccnc1)c1ccccc1F, CN(C)c1ccc(P(=O)(OC2CCCCC2)C(O)c2cccnc2)cc1 (configuration not stated), COc1ccc2ccccc2c1CN(C)Cc1ccccc1, N=c1c(S(=O)(=O)c2ccc(Cl)cc2)cc2c(=O)n3ccccc3nc2n1C1CCCCC1, COc1cc(C(=O)ON=C2C(C)=CC(=O)C=C2C)cc(OC)c1OC, O=S(=O)(/N=C(/Nc1ccc(Cl)c(S(=O)(=O)N2CCOCC2)c1)c1ccc(F)cc1)c1ccccc1, CN(C)CCNC(=O)COc1cccc2c1OC(C)(C)C2, COc1ccc(OC)c(NC(=O)c2ccc(OC3CSC3)cc2)c1
